# Hits are enriched below; roughly 5.3% of the tested compounds scored in any of these assays.
# MARV entry inh: qHTS for inhibitors of binding or entry into cells for Marburg Virus; Potency, µM (titrated, usually from 37.8 µM), without a hit: at the top dose activity change, negative = inhibition, actives largely listed as inhibitors; Marburg virus pseudotyped entry inhibition, cell reporter; hit rate 1.8% among 300,000; calls by dose curve; tested in HEK293 cells
# HCV inh: qHTS Assay for Inhibitors of Hepatitis C Virus (HCV) | Huh7.5.1 HCVcc-Cre infection, luciferase reporter, 44 h | AID 651820, 2012 | Potency, µM (series often up to 41.8 µM), inactives show top-dose activity change, negative = inhibition, actives largely listed as inhibitors | hit rate 3.4% among 340,000; active = well fitted inhibition curve with a large enough effect; inconclusive = small, poorly fitted or top-dose-only effect, or another doubt; inactive = no such curve, though single readings can be large or run the other way
#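 Infectious HCV cell culture screen: compound-treated cells (1,000/well, pre-plated 4 h) are infected with HCVcc-Cre at roughly 0.5 moi and grown 44 h. Infection is quantified by luciferase signal after 15 min substrate incubation at room temperature.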
# FMDV antiviral: High Throughput Screening for Foot and Mouth Disease Virus Antivirals | AID 1159524, 2015 | hit rate 1.2% among 410,000 | Potency, µM (titrated, usually from 57.9 µM), without a hit: top-dose activity change, negative = inhibition, most hits filed as inhibitors | FMDV antiviral cell-based qHTS; calls by dose curve; tested in HEK293T cells; note: read-out not given here; nearly all actives have a fitted effect of over 45% in size
# VACV Venus inh: qHTS for Stage-Specific Inhibitors of Vaccinia Orthopoxvirus: Venus Reporter Primary qHTS. Vaccinia virus Venus reporter expression, fluorescence. Potency, µM (series often up to 36.5 µM), for inactives: top-dose activity change, negative = inhibition, actives largely listed as inhibitors. hit rate 0.46% among 330,000; calls by dose curve; tested in A549 cells; note: nearly all actives have a fitted effect of over 30% in size
# LASV entry inh: qHTS for Inhibitors of binding or entry into cells for Lassa Virus; Lassa virus pseudotype entry inhibition, cell reporter; Potency, µM (doses to about 37.9 µM), inactives show at the top dose activity change, negative = inhibition, most hits filed as inhibitors; hit rate 1.2% among 300,000; calls by dose curve; tested in HEK293 cells; note: nearly all actives have a fitted effect of over 50% in size
# VACV mCherry inh: qHTS for Stage-Specific Inhibitors of Vaccinia Orthopoxvirus: mCherry Reporter Primary qHTS | Vaccinia virus mCherry reporter infection, fluorescence | Potency, µM (titrated, usually from 36.5 µM), for inactives: top-dose activity change, negative = inhibition, hits mostly inhibitors | hit rate 0.63% among 310,000; calls by dose curve; tested in A549 cells; note: nearly all actives have a fitted effect of over 35% in size
# * = called active by the depositor; i = inactive; ? = inconclusive; nt = not tested or not shown; [ ] = remark or other dose. % is set by controls: 0 for no effect and ±100 for the full control effect; potency is the fitted concentration of half-maximal effect.
SMILES,MARV entry inh,HCV inh,FMDV antiviral,VACV Venus inh,LASV entry inh,VACV mCherry inh
O=C(O)/C=C\C(=O)Nc1ccccc1C#Cc1ccccc1,3%,11µM*,35%,nt,10%,nt
COc1ccc(/C=N/NC(=S)Nc2ccccc2)cc1COc1ccc(F)cc1F,?,?,9%,-18%,1.6µM*,i
Nc1nc(-c2ccccn2)nc(N)c1Cc1ccccc1F,?,?,7%,-12%,?,-16%
Cc1cc(C)cc(C(=O)n2nc(C)c(S(=O)(=O)N3CCOCC3)c2C)c1,nt,nt,12%,-9%,14%[46.1 µM],-23%
C[C@H]1CC[C@H]2C(=O)N(Cc3ccccc3)C[C@@H](O)CN2[C@H]1c1ccc(Br)cc1,-33%[14.2 µM],nt,nt,nt,nt,nt
Nc1ncc(S(=O)(=O)c2ccc([N+](=O)[O-])cc2)s1,-15%[46.1 µM],3%,-12%,?,0%[46.1 µM],7.1µM*
CC1C(=O)N(Cc2ccc(F)cc2)c2ccccc2N1C(=O)c1c(F)cccc1F (centres undefined),nt,?,22µM*,nt,nt,nt
Cc1nc(-c2cccc(NC(=O)c3cccc(S(=O)(=O)N4CCCC4)c3)c2)cs1,nt,10µM*,?,nt,nt,nt
Cc1ccc(S(=O)(=O)N(Cc2ccccc2)c2ccccc2C(=O)N2CCCCC2)cc1,10µM*,?,13%,-13%,?,?
COc1ccc(CCNC(=O)C(=O)NCC2OCCN2S(=O)(=O)c2ccc(OC)cc2)cc1 (centres undefined),nt,?,?,-21%,nt,-17%
Cc1cccc2sc(NC(=O)C3CCN(C(=O)c4ccco4)CC3)nc12,?,11µM*,2%,-18%,7.9µM*,0%
Cc1ccc2[nH]c(=O)c(C(c3nnnn3C3CCCC3)N3CCCc4ccccc43)cc2c1 (centres undefined),5.8µM*,-22%,5%,nt,?,nt
Cc1nc(C)c(C(=O)NNS(=O)(=O)c2ccc3ccccc3c2)s1,-31%,13µM*,-27%,-3%,?,?
CCOC(=O)c1c2c(n(C)c1C)C(=O)C(=O)c1ccc(Br)cc1-2,?,?,8.9µM*,-8%,?,-6%
COc1ccc2[nH]cc(CCNC(=O)c3cnn(-c4ccccc4Cl)c3C3CCN(C(=O)OC(C)(C)C)CC3)c2c1,nt,nt,-24%,-16%,?,-12%
Nc1nc(NCc2ccc(Cl)c(Cl)c2)c2[nH]cnc2n1,nt,nt,nt,-24%,nt,-30%
C/C(=N\NC(=O)c1cc(-c2cccs2)nc2ccccc12)c1ccccn1,4.6µM*,0.56µM*,?,nt,6.5µM*,nt
CC(C)(C)NS(=O)(=O)c1ccc2nc(NC(=O)c3cccnc3)sc2c1,nt,nt,66%,-1%,-5%[46.1 µM],0%
O=c1[nH]c2ccccc2n1C1CCN(C(c2cc3ccccc3o2)c2nnnn2-c2ccc3c(c2)OCCO3)CC1 (centres undefined),nt,nt,35µM*,?,nt,?
N#Cc1ccc(C23OCCN2CCn2nc4ccccc4c23)cc1 (centres undefined),nt,4µM*,-7%,-9%,nt,-3%
CCN(C(=O)Cn1nnc2sc3c(c2c1=O)CCC(C(C)(C)C)C3)c1cccc(C)c1 (centres undefined),-2%[46.1 µM],nt,?,-4%,11%[46.1 µM],1%
COc1ccccc1NC(=O)c1cc(Sc2nncn2C)nc2ccccc12,-5%,-14%,-9%,11µM*,0%,nt
CCC(Sc1nc2nccnc2c(=O)n1Cc1ccc(OC)cc1)C(=O)NC1CCCCC1 (centres undefined),nt,nt,7.1µM*,-7%,9%[46.1 µM],-20%
Cc1cc(C)c(NC(=O)CSc2ccnc(=O)[nH]2)c(C)c1,nt,nt,-25%,2%,10%[46.1 µM],-2%
Cc1ccc(/C=C/C(O)=C2/C(=O)N(C)C3(C)CC2c2ccccc2O3)cc1 (centres undefined),?,?,14µM*,?,-12%,?
SMILES,MARV entry inh,HCV inh,FMDV antiviral,VACV Venus inh,LASV entry inh,VACV mCherry inh
COc1ccc(C(=O)/C=C/c2ccc(OC)c(CN3CCOCC3)c2)cc1,?,11%,14µM*,?,?,10µM*
COc1ccc(C(CCNC(C)c2ccccc2)C(C)C)cc1 (centres undefined),?,?,28%,-24%,?,-15%
O=C(NN=C(c1ccccc1)c1ccccn1)c1ccccc1,6.3µM*,2.5µM*,-14%,?,?,2µM*
Cc1cccc(NC(=O)c2cccc(N3C(=O)C4C5C=CC(C6CC56)C4C3=O)c2)c1 (centres undefined),?,11µM*,16µM*,-25%,-20%,-8%
CCOC(=O)c1ccc(NC(=O)c2ccc(CN3C(=O)CCn4nc(C)cc43)cc2)cc1,nt,nt,2%,7%,25%[46.1 µM],-1%
Cc1cc(N2CCN(C(=O)Oc3ccc([N+](=O)[O-])cc3)CC2)c2ccccc2n1,nt,nt,25µM*,-20%,nt,5%
COc1cccc(/C=N/NC(=O)c2cc(-c3cccn3C)n[nH]2)c1O,8.9µM*,5µM*,3%,?,2.2µM*,4µM*
Cc1ccc(S(=O)(=O)N/N=C\c2ccc([N+](=O)[O-])o2)cc1C,8%[46.1 µM],8%,2%,-5%,?,-7%
CC(=O)c1ccc(NC(=O)c2cc(S(=O)(=O)N3CCOCC3)ccc2C)cc1,nt,-22%,?,1%,-19%[46.1 µM],-4%
COc1cccc([C@H]2Oc3ccc(OC)cc3C(=NOC[C@@H](C)[C@H](OCc3ccccc3)C(C)C)[C@H]2O)c1,10%[14.2 µM],nt,nt,nt,nt,nt
CCOc1ccccc1NC(=O)Nc1cccc(S(N)(=O)=O)c1,-26%,32µM*,3%,3%,?,i
O=C(Nc1c(O)c2ccccc2oc1=O)c1ccccc1Cl,-5%[46.1 µM],nt,-6%,-8%,24%[46.1 µM],-10%
Cc1cc(C)cc(-n2c(SCC(N)=O)nc3c(oc4ccccc43)c2=O)c1,-29%[46.1 µM],nt,-21%,1%,nt,21%
COc1ccc(N2CCN(C(=O)Cc3ccc(C)cc3)CC2)cc1,2%,-14%,-17%,-14%,0%,-19%
CCN1CCN(CC(=O)n2c3c(c4ccccc42)CC(C)CC3)CC1 (centres undefined),?,3.2µM*,-23%,-17%,-26%,nt
CN(C)CCCN(C(=O)c1ccc(S(=O)(=O)N(C)C)cc1)c1nc2cc3c(cc2s1)OCO3,?,-26%,-4%,-8%,-7%[46.1 µM],-15%
CC(C)OC(=O)[C@H](C)NC(=O)N1CCc2nc(-c3ccccc3)c3c(c2C1)CO[C@@H](C)C3,-2%[14.2 µM],nt,nt,nt,nt,nt
CCn1cc(C(=O)NCc2cccnc2)c(=O)c2cc(F)c(N3CCN(C(=O)c4ccco4)CC3)cc21,?,?,?,-30%,?,nt
CCCC[C@@H](C(=O)O)[C@H](C)CC(=O)Nc1cccc(C(=O)O)c1,10%,nt,nt,nt,nt,nt
CCc1ccccc1NC(=O)Nc1cccn(Cc2ccccc2F)c1=O,nt,11µM*,?,nt,nt,nt
COC(=O)C1CCN(Cc2ccc3c(c2)CN(C(=O)c2cc4cc(F)ccc4[nH]2)CCO3)CC1,nt,nt,-22%,1%,nt,-5%
COc1cccc(CN(C)C(=O)c2ccc3nccnc3c2)c1,-26%,-7%,2%,5%,1%,nt
O=C(NCc1ccccc1Cl)c1nnc(Cc2ccc(Cl)cc2)o1,-17%[46.1 µM],nt,-9%,-10%,22%[46.1 µM],-11%
CN(C)CCNc1ncnc2oc(-c3ccccc3)c(-c3ccccc3)c12,nt,3.2µM*,?,nt,nt,nt
CC(=NNC(=S)N1CC2CCC(CC2)C1)c1cnccn1,?,?,-17%,?,0.28µM*,16µM*

# Screens as filed in PubChem.
